The results in this text go back to the supplement of paper PMC3484114.

± gives the standard deviation.

In the experiment the test system is OVCAR-3-derived ovarian cancer stem-like cells (spheroids). In words: cell growth relative to untreated control; higher = more growth (less inhibition). The note with it: 2.29 µM; 96 h. A digest of the protocol: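 Viability of stem-like cells from OVCAR-3 spheroids was assessed with TOX8 resazurin fluorescence at ex 560/em 590 nm. The cells had been trypsin-dissociated, seeded at 50,000 cells/mL in stem cell medium in ultra-low attachment 96-well plates and preincubated 24 h, then treated with compounds at 2.29 uM for 96 h at 37°C, 5% CO2, in 4 replicate wells, with fluorescence read after 4 h. Results were converted to percent growth against untreated wells after blank subtraction and Grubbs outlier removal.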
In the case of `N=N/C(=C\c1c(O)[nH]c2ccccc12)c1ccccc1`, the cell growth was determined as 64.5 ± 16%.

The compound `COC(=O)C1(C)CCCC2(C)c3cc(OC)ccc3C(=O)C(Br)C12` (centres undefined) displayed a cell growth of 89.4 ± 39%.

As for `CS(=O)(=O)c1nc(N)nc2nc[nH]c12`, the cell growth is 99.3 ± 19%.

`Cc1ccc(S(=O)(=O)SC/C=C/CSS(=O)(=O)c2ccc(C)cc2)cc1` had a cell growth of 113 ± 25%.

Take `COC(=O)c1cc(-c2c[nH]cc2C(=O)OCc2ccccc2)cn1S(=O)(=O)c1ccc(C)cc1`: the cell growth is 140 ± 35%.

With `CC1(O)C=CC(=O)C=C1`, the cell growth worked out at 116 ± 12%.

Regarding `Nc1ccccc1C(=O)NC(=O)Nc1ccc(Oc2ncc(Br)cn2)c(Cl)c1`, the cell growth came to 61.6 ± 21%.

Compound `CC[C@H](C)C(=O)O[C@H]1CCC=C2C=C[C@H](C)[C@H](CC[C@@H]3C[C@@H](O)CC(=O)O3)[C@H]21` showed a cell growth of 135 ± 25%.

Compound `Cc1ccc(S(=O)(=O)N2CCSCCSCCSCCSCC2)cc1` came in with a cell growth of 92.2 ± 26%.

For `O=C1CCC(c2ccccc2)=NN1c1nc2ccccc2s1`, the cell growth was found to be 39.3 ± 10%.

`c1coc(CNc2ncnc3[nH]ncc23)c1` displayed a cell growth of 37.7 ± 8.4%.

`Nc1nc(SCc2ccccc2Cl)c2[nH]cnc2n1` displayed a cell growth of 106 ± 13%.

Compound `CC(C)(O)CCC(O)C(C)(O)C1CCC2(O)C3=CC(=O)C4(O)CC(O)C(O)CC4(C)C3CCC12C.CC(C)(O)CCC(O)C(C)(O)C1CCC2(O)C3=CC(=O)C4CC(O)C(O)CC4(C)C3CCC12C` (centres undefined) yielded a cell growth of 98 ± 21%.

As to `C=C(CN(C)C)C(=O)c1ccccc1Cl`, the cell growth is 84 ± 22%.

The compound `CC(=O)NC1C(OCc2ccccc2)OC(CO)C(O)C1OC(C)C(=O)NC(C(=O)NC(CCC(=O)NCCCCNc1c2ccccc2nc2cccc([N+](=O)[O-])c12)C(N)=O)C(C)C` (centres undefined) gave a cell growth of 105 ± 21%.

On to `CN(C)CCCN1c2ccc3ccccc3c2Sc2cccc(Cl)c21`, for which the cell growth is 104 ± 19%.

In turn, `O=c1[nH]c(=O)n(C2OC(CO)C(O)C2O)cc1F` (centres undefined) yielded a cell growth of 19.2 ± 4.6%.

Compound `CN=c1sc2c(n1C)C(=O)c1ccccc1C2=O` registered a cell growth of 83.2 ± 26%.

`CCS(=O)(=O)Nc1ccc(Nc2c3ccccc3nc3ccccc23)c(OC)c1` yielded a cell growth of 32.5 ± 9%.

Compound `CCN1/C(=C\C(C)=C\c2sc3ccccc3[n+]2CC)Sc2ccccc21` returned a cell growth of 31.4 ± 6.9%.

In the case of `CC1=NN(C(=O)c2ccncc2)C(=O)C1N=Nc1ccc(F)cc1` (centres undefined), the cell growth amounted to 146 ± 33%.

The compound `C=C1C(=O)OC2C1CC1OC2C(C)CCC/C(C)=C\CCC1(C)O` (centres undefined) registered a cell growth of 115 ± 10%.

`O=S1(=O)OCCOS(=O)(=O)C1Cc1ccccc1`: the cell growth worked out at 93.4 ± 15%.

In turn, `CC1CCCC(C(=O)/C(=C/c2cccc(Cl)c2)C(=O)C(=O)O)C1` (centres undefined) gave a cell growth of 93.9 ± 27%.

Compound `COC(=O)C1(C)CCCC2(C)C3CCC4CC3(C=C4CO)CCC12` (centres undefined) yielded a cell growth of 95.7 ± 14%.

`CN(N=O)C(=O)N[C@@H]1[C@@H](O)[C@H](O)[C@@H](CO)O[C@@H]1O` yielded a cell growth of 104 ± 29%.

`CN(C)C[C@H]1CC[C@@H](CN(C)C)C1=O` came in with a cell growth of 93.8 ± 21%.

`CN(Cc1cnc2nc(N)nc(N)c2n1)c1ccc(C(=O)NC(CCC(=O)O)C(=O)O)c2ccccc12` (centres undefined): the cell growth came to 84.7 ± 30%.

Compound `O=C1C=CC(=O)c2c(O)c(N3CCN(CCOCCO)CC3)c(Br)c(O)c21` came in with a cell growth of 18 ± 6.4%.

With `CCN(CC)CCNc1ccc2nc(C)n3c4ccc(OC)cc4c(=O)c1c23`, the cell growth was 34.8 ± 9.9%.

Compound `Cc1nc(-n2nc(-c3ccccc3)cc2-c2ccccc2)sc1C(=O)/C=C/c1ccc(Cl)c(Cl)c1` showed a cell growth of 109 ± 25%.

Consider `O=C1C(Cl)=C(N2CCN(C3=C(Cl)C(=O)c4ccccc4C3=O)CC2)C(=O)c2ccccc21`, for which the cell growth amounted to 52.1 ± 17%.

Compound `CCCCCC(CN1CCOCC1)C(=O)/C=C/c1ccccc1` (centres undefined) showed a cell growth of 93 ± 29%.

In turn, `C=C(C)[C@@H]1CC[C@]2(C(=O)O)CC[C@]3(C)[C@H](CC[C@@H]4[C@@]5(C)CC[C@H](O)C(C)(C)[C@@H]5CC[C@]43C)[C@@H]12` returned a cell growth of 76 ± 22%.

Compound `CC/C(=C(\c1ccccc1)c1ccc(OCCN(C)C)cc1)c1ccccc1` gave a cell growth of 115 ± 14%.

Compound `C=C(Cl)C(Cl)(CBr)CCC(Br)C(C)(C)Cl` (centres undefined) displayed a cell growth of 70.7 ± 16%.

Compound `CC(=O)c1sc2[n+](c1C)C(=O)/C(=C\c1ccccc1Cl)S2` gave a cell growth of 99.4 ± 17%.

The compound `CC(C)=CC1C(C(=O)O)C1(C)C` (centres undefined) came in with a cell growth of 103 ± 37%.

Compound `CC(C)N.CC(C)N.[Cl-].[Cl-].[OH-].[OH-].[Pt]` displayed a cell growth of 65.4 ± 57%.
